Screening data deposited in PubChem BioAssay by National Center for Advancing Translational Sciences (NCATS).
Pol eta inh – qHTS for Inhibitors of Polymerase Eta; 1.2% of 390,000 active; Potency, µM (titrated, usually from 114 µM), hits mostly inhibitors; recombinant Pol eta, fluorescent DNA replication assay; AID 588591, 2011; DNA polymerase eta (Homo sapiens), Q9Y253
Target sequence (Q9Y253 whole entry, looked up): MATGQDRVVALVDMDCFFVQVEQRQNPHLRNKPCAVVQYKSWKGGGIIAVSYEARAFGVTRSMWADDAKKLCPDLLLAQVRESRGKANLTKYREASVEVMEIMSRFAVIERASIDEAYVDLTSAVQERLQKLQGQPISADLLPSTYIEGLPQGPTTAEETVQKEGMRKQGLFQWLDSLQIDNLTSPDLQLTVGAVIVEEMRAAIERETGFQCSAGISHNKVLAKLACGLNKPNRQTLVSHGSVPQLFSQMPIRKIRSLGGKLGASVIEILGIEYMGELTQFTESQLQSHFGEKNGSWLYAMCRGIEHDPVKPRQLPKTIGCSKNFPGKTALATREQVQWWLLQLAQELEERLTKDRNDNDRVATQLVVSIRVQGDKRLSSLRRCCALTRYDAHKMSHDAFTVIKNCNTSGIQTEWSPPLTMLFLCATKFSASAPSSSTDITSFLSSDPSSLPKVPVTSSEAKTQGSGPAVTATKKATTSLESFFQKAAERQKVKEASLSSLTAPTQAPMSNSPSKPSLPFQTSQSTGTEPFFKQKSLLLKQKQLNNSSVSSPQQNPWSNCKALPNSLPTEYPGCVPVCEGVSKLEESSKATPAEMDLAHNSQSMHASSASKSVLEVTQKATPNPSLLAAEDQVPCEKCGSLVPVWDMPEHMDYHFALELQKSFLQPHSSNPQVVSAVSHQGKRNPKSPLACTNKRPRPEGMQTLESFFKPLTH
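Pol eta at 10 nM preincubated with compounds 15 min at room temperature; reaction started with fluorescent substrate (50 nM final) and read kinetically at 0 and 10 min.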
POLB inh – qHTS Assay for Inhibitors of DNA Polymerase Beta; Potency, µM (top dose mostly 114 µM), hits mostly inhibitors; P06746; Pol beta primer extension/strand displacement, fluorescence kinetic; 1.3% of 340,000 active
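Pol beta (10 nM) was preincubated with compound for 15 min at room temperature. The reaction was then started with 50 nM substrate and read immediately and after a further 10 min at room temperature.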
FEN1 inhibitor – qHTS Assay for the Inhibitors of Human Flap endonuclease 1 (FEN1) | P39748 | Recombinant FEN1 flap cleavage, fluorescence, 15 min | Potency, µM (titrated, usually from 114 µM), actives largely listed as inhibitors | 0.35% of 390,000 active; also: nearly all actives have a fitted effect of over 65% in size
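Read-out was taken twice, immediately and after 15 min, following addition of 50 nM substrate to 10 nM FEN1 that had sat with test compound for 15 min at room temperature. Curves came from a four-parameter Hill model.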
POLI inh – qHTS for Inhibitors of Polymerase Iota. 1% of 390,000 active. Potency, µM (top dose mostly 115 µM), most hits filed as inhibitors. Pol iota fluorescent replication assay, 10 min. DNA polymerase iota (Homo sapiens), Q9UNA4
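Fluorescent replication assay read twice, at 0 min and 10 min after adding 50 nM (final) substrate. Enzyme (10 nM) and compounds were first incubated 15 min at room temperature; enzyme-free buffer wells were negative controls.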
Pol kappa inh – qHTS for Inhibitors of Polymerase Kappa | DNA polymerase kappa (Homo sapiens), Q9UBT6 | purified Pol kappa, fluorescent DNA synthesis assay, 10 min | Potency, µM (top dose mostly 107 µM), actives largely listed as inhibitors | 0.53% of 400,000 active | AID 588579, 2011
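Readout: fluorescence, taken kinetically at 0 and 10 min. Conditions: 10 nM Pol kappa, 15 min RT compound preincubation, 50 nM substrate final. Controls: enzyme-free buffer wells.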
WRN inhibitor – qHTS for Inhibitors of WRN Helicase | 0.46% of 360,000 active | WRN helicase unwinding, fluorescent forked duplex, kinetic | AID 651768, 2012 | Potency, µM (doses to about 114 µM), usual class: inhibitors | Bifunctional 3'-5' exonuclease/ATP-dependent helicase WRN (Homo sapiens), Q14191; also: nearly all actives have a fitted effect of over 55% in size
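WRN at 20 nM final preincubated with compound 15 min at room temperature; reaction started with 100 nM fluorophore/quencher forked duplex oligonucleotide and 2 mM ATP final. Unwinding followed kinetically by red fluorescence (ex 525, em 598 nm).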
A number is an active result; 0 = inactive; ? = inconclusive; - = not tested or not shown; ! = not active in a repeat; [ ] = another dose, or the depositor's remark. Hits are enriched below; roughly 2.4% of the tested compounds scored in any of these assays. Calls follow the shape of the dose curve; as a rule, active = well fitted curve in the direction sought with a large enough effect; inconclusive = small, poorly fitted or top-dose-only effect, or another doubt; inactive = no such curve, though single readings can be large; an effect the other way counts as inactive or inconclusive.

SMILES | Pol eta inh | POLB inh | FEN1 inhibitor | POLI inh | Pol kappa inh | WRN inhibitor
COC(CNC(=O)c1ccc2c3c(onc13)-c1ccccc1C2=O)OC | ? | 0 | ? | 18µM | 0 | 50µM
O=C(N/N=C\c1cccnc1)c1cc(-c2ccc(Cl)s2)[nH]n1 | ? | 14µM | ? | ? | 0 | ?
CC(C)(C)n1ncc2c(=O)n(Cc3ccc(SC(F)(F)F)cc3)cnc21 | - | - | 0 | 0 | 0 | -
CCN(C/C=C/C#CC(C)(C)C)Cc1cccc(OCc2cc(-c3ccsc3)cs2)c1 | - | - | - | - | 0 | -
Cc1ccccc1NC(=O)Cn1nnc(C(=O)NCCc2ccccc2)c1N | 0 | 14µM | 0 | 0 | 0 | -
Cc1ncc(CO)c2c1Oc1nc(-c3ccccc3)nc(SCC(=O)Nc3cccc(O)c3)c1C2 | ? | 0 | 0 | ? | 0 | 0
CCN1CCOC(=O)C1CC(=O)Nc1ccc(Br)cc1 (centres undefined) | 0 | 0 | 0 | 0 | 0 | -
CCOc1cc(CNCc2ccccc2)ccc1OCc1ccc(Cl)cc1 | 0 | 0 | 0 | 0 | 0 | 0
CC1CCN(S(=O)(=O)c2ccc(NC(=O)CN3CCCC3)cc2)CC1 | 0 | 0 | 0 | 0 | 0 | 0
O=C(C[N+]12CCCc3cccc(c31)CCC2)c1ccc2ccccc2c1 | - | - | ? | 0 | 0 | -
Brc1cccc[n+]1CCCC[n+]1ccccc1Br | - | - | 79µM | ? | 0 | -
C#CCn1cc(/C=C2\NC(=O)NC2=O)c2ccccc21 | ? | 35µM | 0 | ? | ? | ?
C#CCOCCOCCOCCNc1nc(N2CCN(C(=O)Cn3cc(CCCCN)nn3)CC2)nc(N2CCN(C(=O)Cn3cc(CC(C)O)nn3)CC2)n1 (centres undefined) | 0 | 0 | 0 | 0 | 0 | 0
CSc1cccc(NC(=O)Cn2nnc(C(=O)NCCc3ccccc3)c2N)c1 | 0 | 25µM | 0 | 79µM | 0 | -
Cc1cccc(N2CCN(c3ccc4cc(S(=O)(=O)N5CCC(C)CC5)ccc4n3)CC2)c1C | 0 | 0 | 0 | 0 | 0 | -
CN(CCc1ccc(Cl)c(Cl)c1)CCN1CCCC1 | - | - | - | - | 0[19.4 µM] | -
O=C(NNC(=O)c1cccc(-n2cccc2)c1)c1ccc(F)cc1 | 14.1µM | - | 0 | 50.1µM | ? | ?
C=CCOc1ccc(/C=C\c2nc(O)c([N+](=O)[O-])c(=O)[nH]2)cc1OCC | 20µM | 0 | 0 | ? | 0 | 0[11.6 µM]
O=C1CCCC(=NNC(=O)c2cc3ccccc3cc2O)C1 | 0 | - | 0 | 79µM | 0 | 0
CCOC(=O)Cc1csc(SC(C)C(=O)Nc2ccc(NC(C)=O)cc2)n1 (centres undefined) | 0 | 89.1µM | 0 | 0 | 0 | 0
C[C@H](C(=O)O)c1cccc(C(=O)c2ccccc2)c1 | 0 | - | - | 0 | 11.2µM! | 0
Cc1ccc(NC(=O)c2cc(=O)n(Cc3ccccc3)c(=O)[nH]2)cc1C | 0 | 40µM | 0 | ? | 0 | 0
CCOC(=O)/C=C1\SCC(=O)N1CC(=O)c1ccc[nH]1 | ? | 20µM | 0 | ? | ? | 0[11.6 µM]
CC(C)(C)n1ncc2c(=O)n(Cc3c(Cl)ccc(Cl)c3Cl)cnc21 | - | - | 0 | 0 | 0 | -
O=C(CSc1nc(=O)n2cc(Cl)ccc2n1)Nc1ccc2c(c1)OCO2 | 20µM | - | ? | ? | 0 | 0
c1ccc2c(c1)CCCN2 | - | - | 0 | ? | ? | -
CC/C=C\C[C@H]1C(=O)CC[C@@H]1CC(=O)O | - | - | - | - | 0[19.4 µM] | -
Cc1cccc(-n2c(SCC(=O)Nc3ccccc3C)nc3c(oc4ccccc43)c2=O)c1 | 0 | 0 | 0 | 0 | 0 | -
CCOc1ccc(-c2nnc(SCC(=O)NCc3ccc(C)cc3)nc2-c2ccc(OCC)cc2)cc1 | 0 | 0 | 0 | 0 | 0 | -
O=C(O)c1ccc2c(c1)ncn2-c1ccc(F)c(F)c1 | 0 | 0 | 0 | 0 | 0 | -
